Assay outcomes deposited in PubChem BioAssay by several laboratories.
EWS-Fli block – EWS/Fli-driven NR0B1 reporter inhibitors, primary screen, A673 cells, NR0B1 luciferase, luminescence, MLPCN library. viability-normalised. inhibition, % at 12.6 µM. 350,000 tested, 0.67% active. AID 651661, 2012;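 active = mean inhibition of at least 50% after viability correction, with every replicate also passing that limit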;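 also: firefly luciferase signal divided by Alamar Blue viability fluorescence both relative to DMSO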
TWEAK Fn14 block – inhibitors of TWEAK-Fn14 signaling, primary screen, luciferase reporter cells, uHTS | inhibition, % at 10 µM | AID 1159606, 2016 | TWEAK-stimulated Fn14 reporter cells, luciferase luminescence, 8 h | 360,000 tested, 2% active; in the data active = inhibition above about 50%
LMP1 NFkB inh – EBV LMP1-driven NF-kappaB luciferase reporter inhibitors, primary screen, cell-based, luminescence, single point | inhibition, % at 12.5 µM | AID 504558, 2011 | 350,000 tested, 0.69% active | LMP1-induced NF-kappaB luciferase reporter cells; in the data active = inhibition above about 41%
LGR2 antag – inhibitors of bursicon-induced LGR2 CRE-luciferase signal, primary screen, cell-based, HEK293, CRE-luciferase reporter, bursicon stimulation; bursicon-stimulated, 4 h; inhibition, % at 9.99 µM; 380,000 tested, 0.35% active; AID 720647, 2013;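 active = drop in luminescence signal, shown as inhibition above about 50% in the replicate tests, limit read from the data, passing the limit was not always enough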;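 also: agonist challenge used bursicon conditioned medium at about half maximal strength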
TROY NFkB inh – inhibitors of TROY-driven NF-kB signaling, primary screen, Q293 LMP1-TROYcd cells, NF-kB luciferase, uHTS; Q293 LMP1-TROYcd NF-kB luciferase reporter, 4 h; inhibition, % at 10 µM; 360,000 tested, 0.98% active; AID 1347056, 2019;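 active = compounds whose plate-normalised and pattern-corrected inhibition of the luciferase reporter signal at the single screening dose is 50% or more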
Large screens that a line does not name were inactive. Shown are actives, neighbours in structure and some others; about 2.5% of the full set was active somewhere.

NS(=O)(=O)c1ccc(CCNc2nn3c(-c4cccc(OC(F)(F)F)c4)cnc3s2)cc1	TWEAK Fn14 block 94, TROY NFkB inh 72 (no result: LMP1 NFkB inh)
CCCOc1ccc(C(=O)c2ccccc2C(=O)OC2CCOC2=O)cc1OCCC (stereo not given)	none
CC(C)(C)c1ccc(C(=O)Nc2ccc(CC(=O)O)cc2)o1	TWEAK Fn14 block 88, LMP1 NFkB inh 72, TROY NFkB inh 55 (no result: EWS-Fli block)
Cc1oc2c(c1C(=O)c1ccccc1)C(=O)C(=O)c1ccccc1-2	LMP1 NFkB inh 94 (no result: EWS-Fli block, LGR2 antag)
Cc1nc2ccc(F)cc2cc1C(=O)Nc1ccc(Cl)c(Cl)c1	TWEAK Fn14 block 51
CNC[C@H]1Oc2ncc(-c3ccc(OC)cc3)cc2C(=O)N([C@@H](C)CO)C[C@@H]1C	none (no result: TWEAK Fn14 block, LMP1 NFkB inh, TROY NFkB inh)
Nn1cc(-c2ccccc2)nc1SCC(=O)NCCc1ccccc1	none
O=C(COC(=O)c1cc([N+](=O)[O-])ccc1Cl)NC1CCCC1	none (no result: LMP1 NFkB inh)
COc1ccc(C(=O)Nc2nc3ccccc3[nH]2)cc1	EWS-Fli block 76, TWEAK Fn14 block 89, LMP1 NFkB inh 55, LGR2 antag 90, TROY NFkB inh 69
COc1ccccc1-c1cc(C(=O)N2CCCC2)no1	none
CCOC(=O)C1=C(CNCc2ccccc2Cl)NC(=O)NC1c1cccc([N+](=O)[O-])c1 (stereo not given)	none
O=C([C@H]1[C@H](CO)[C@H]2Cn3c(ccc(-c4cccnc4)c3=O)[C@@H]1N2CCC(F)(F)F)N1CCCCC1	none (no result: TWEAK Fn14 block, LMP1 NFkB inh, TROY NFkB inh)
CCOC(=O)N1CCC(N2C(=O)c3ccccc3C2Nc2ccc3c(C)cc(=O)oc3c2)CC1 (stereo not given)	none
CO[C@H]1CN(C)C(=O)c2ccc(NC(=O)C3CC3)cc2OC[C@@H](C)N(C(=O)C2CCCCC2)C[C@H]1C	none (no result: TWEAK Fn14 block, LMP1 NFkB inh, TROY NFkB inh)
O=C(Nc1ccc(Cl)cc1)Nc1nnc(-c2ccncc2)s1	TWEAK Fn14 block 81, LGR2 antag inconclusive (no result: EWS-Fli block)
Cc1cc(Br)c(OCc2ccc(C(=O)N/N=C/c3ccc[nH]3)cc2)c(Br)c1	EWS-Fli block 58
COc1ccc2c3c(n(C)c2c1)[C@@H](CO)N(C(=O)c1cnccn1)CC31CCN(C)CC1	none (no result: TWEAK Fn14 block, LMP1 NFkB inh, TROY NFkB inh)
CC(c1ccccc1)c1nnc(NC(=O)Nc2ccccc2)s1 (stereo not given)	none
COc1ccc(CCNC(=O)c2cc3c(=O)n4cccc(C)c4nc3n(Cc3ccco3)c2=N)cc1OC	TWEAK Fn14 block 87 (no result: EWS-Fli block)
C[C@@H]1CN([C@H](C)CO)C(=O)c2cccc(NS(=O)(=O)c3ccccc3)c2O[C@@H]1CN(C)C(=O)NC1CCCCC1	none (no result: TWEAK Fn14 block, LMP1 NFkB inh, TROY NFkB inh)
CO[C@H]1CN(C)C(=O)c2cc(NC(=O)CC(F)(F)F)ccc2OC[C@H](C)N(CC2CC2)C[C@H]1C	none (no result: TWEAK Fn14 block, LMP1 NFkB inh, TROY NFkB inh)
COc1cccc(C(=O)Nc2ccc3c(c2)OC[C@@H](C)N(C)C[C@@H](C)[C@@H](OC)CN(C)C3=O)c1	none (no result: TWEAK Fn14 block, LMP1 NFkB inh, TROY NFkB inh)
O=C(Nc1ccc(Cl)cc1)c1ccc(CN2CCc3ccccc3C2)cc1	none
CCOc1ccc(NC(=O)Nc2cccc(C(=O)O)c2)cc1	EWS-Fli block 91, LMP1 NFkB inh 81, LGR2 antag 105
O=C(Nc1nc(-c2cccs2)cs1)c1ccc(S(=O)(=O)N2CCCC2)cc1	TWEAK Fn14 block 92.6, TROY NFkB inh 65.6 (no result: EWS-Fli block, LGR2 antag)
COc1ccc(-c2coc3c(C(=O)Nc4ccc(OC)nc4)cccc23)c(C)c1	none (no result: LMP1 NFkB inh)
COC(=O)[C@H]1[C@H](CO)[C@H]2Cn3c(ccc(-c4ccccc4F)c3=O)[C@H]2N1Cc1ccncc1	none (no result: TWEAK Fn14 block, LMP1 NFkB inh, TROY NFkB inh)
C[C@H](CO)N1C[C@H](C)[C@H](CN(C)C(=O)Nc2ccc3c(c2)OCO3)OCCCC[C@H](C)Oc2ccc(NC(=O)C3CCCCC3)cc2C1=O	LGR2 antag 57 (no result: TWEAK Fn14 block, LMP1 NFkB inh, TROY NFkB inh)
NNC(=O)CSc1nc(-c2ccccc2)cn1-c1ccccc1	TWEAK Fn14 block 63.0, TROY NFkB inh 72.3
CC1Cc2ccccc2N1C(=O)Cn1nnc(-c2ccccc2NC(=O)C2CCC2)n1 (stereo not given)	TROY NFkB inh 59.4 (no result: EWS-Fli block, LGR2 antag)
S=C1NCN(CCc2ccccc2)CN1Cc1ccccc1	TWEAK Fn14 block 95.8
C[C@H](NC(=O)[C@H]1N[C@H]2c3ccc(-c4cncnc4)c(=O)n3C[C@H]2[C@@H]1CO)c1ccccc1	none (no result: TWEAK Fn14 block, LMP1 NFkB inh, TROY NFkB inh)
Oc1ccccc1N1CCN(c2ncnc3scc(-c4ccccc4)c23)CC1	TWEAK Fn14 block 56
O=C(Nc1cccc(Cl)c1)Nc1nnc(-c2ccncc2)s1	TWEAK Fn14 block 76, LGR2 antag 54, TROY NFkB inh 50
CC(=O)OCCCNc1cc(Sc2nc3ccccc3s2)c2nonc2c1[N+](=O)[O-]	none (no result: EWS-Fli block, LGR2 antag)
C[C@@H]1CN([C@H](C)CO)C(=O)c2cc(C#CCN(C)C)cnc2O[C@H]1CN(C)C(=O)NC1CCCCC1	none (no result: TWEAK Fn14 block, LMP1 NFkB inh, TROY NFkB inh)
C#CCN(C[C@@H]1[C@@H](OC(=O)NCc2ccccc2F)[C@@H](OC(=O)NCc2ccccc2F)Cn2c(=O)ccc(=O)n21)S(=O)(=O)c1ccc(C)cc1	TWEAK Fn14 block 107, LMP1 NFkB inh 61, LGR2 antag 68, TROY NFkB inh 61
NC(=O)NC(=O)CSc1nc2sc(-c3ccccc3)cc2c(=O)n1-c1ccccc1	TWEAK Fn14 block 58
O=C(NCc1ccncc1)c1cccc(S(=O)(=O)NCc2ccccc2)c1	none
O=C(Nc1cccc(Cl)c1)Nc1nnc(CSCCOc2ccc(Cl)cc2)s1	LMP1 NFkB inh 44, TROY NFkB inh 51 (no result: EWS-Fli block)
CCCc1c(-c2ccc(O)cc2)nn(-c2ccc(O)cc2)c1-c1ccc(O)cc1	TROY NFkB inh 75 (no result: EWS-Fli block, LGR2 antag)
O=C(OC1CCOC1=O)c1ccccc1C(=O)c1ccc(Cl)c([N+](=O)[O-])c1 (stereo not given)	TWEAK Fn14 block 66 (no result: EWS-Fli block, LGR2 antag)
COCCSc1nnc(NC(=O)c2ccc([N+](=O)[O-])cc2)s1	none
COc1ccc(C(=O)SC2=NCCS2)cc1OC	none (no result: EWS-Fli block, LGR2 antag)
Cc1c(/N=C(\[O-])Nc2ccc(Br)cc2)sn[n+]1C	TWEAK Fn14 block 68, LGR2 antag 82 (no result: LMP1 NFkB inh)
COCC(=O)N(C)C[C@@H]1Oc2cc(C#CC(C)(C)O)ccc2S(=O)(=O)N([C@H](C)CO)C[C@@H]1C	none (no result: TWEAK Fn14 block, LMP1 NFkB inh, TROY NFkB inh)
CCc1ccc(/C=C2\SC(=S)N(CCCC(=O)Nc3ccccc3C(=O)O)C2=O)cc1	TROY NFkB inh 75 (no result: EWS-Fli block)
COc1ccc(NC(=O)NCCN2CCc3ccccc3C2)cc1	LMP1 NFkB inh 82.0 (no result: EWS-Fli block)
Cc1cccc(/C=N/NC(=O)c2ccc3c(c2)OCCO3)c1O	TWEAK Fn14 block 74, LGR2 antag 68
COc1ccc(C(NC(=O)C(C)C)c2ccc3cccnc3c2O)cc1 (stereo not given)	none
Cc1cc2c(=O)oc(-c3ccccc3Br)nc2s1	none
